Assay in all cases: NCI-60 one-dose screen, 48 h (100 = growth as untreated, 0 = no growth, -100 = all killed)
One assay has as its system K-562 leukemia. The following applies: 10 µM unless noted.
A further assay deals with MALME-3M melanoma. Conditions: 10 µM unless noted.
The subject of the next assay is MDA-MB-231 breast. Conditions: 10 µM unless noted.
A further assay concerns RXF 393 renal. Conditions: 10 µM unless noted.
In another assay the test system is SF-268 CNS. The following applies: 10 µM unless noted.
In another assay the test system is SF-295 CNS. Conditions: 10 µM unless noted.
For a further assay, the system named is SF-539 CNS. The following applies: 10 µM unless noted.
Another assay deals with UACC-257 melanoma. The following applies: 10 µM unless noted.
The test system of a further assay is M14 melanoma. The following applies: 10 µM unless noted.
For the next assay, the system named is HCT-15 colon. Conditions: 10 µM unless noted.
The next assay relates to HT29 colon. The following applies: 10 µM unless noted.
The test system of another assay is SNB-75 CNS. The following applies: 10 µM unless noted.
Another assay has as its system SNB-19 CNS. Conditions: 10 µM unless noted.
The next assay concerns U251 CNS. Conditions: 10 µM unless noted.
The subject of a further assay is PC-3 prostate. Conditions: 10 µM unless noted.
The next assay relates to SK-MEL-5 melanoma. The following applies: 10 µM unless noted.
The next assay has as its system UACC-62 melanoma. Conditions: 10 µM unless noted.
The next assay relates to SK-MEL-28 melanoma. Conditions: 10 µM.
The subject of the next assay is SK-MEL-2 melanoma. The following applies: 10 µM unless noted.
Another assay has as its system LOX IMVI melanoma. The following applies: 10 µM unless noted.

Each structure is given as a SMILES string. About 83,000 compounds went through this panel and 20% of them were active in at least one assay; those are over-represented in the sample as a whole.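 In brief: 96-well plates, 48 h treatment, single concentration, percent growth endpoint.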 Unmarked numbers belong to inactive results. The source made the active and inactive calls. How the source made its calls: active means growth percent below 10; inactive means the rest.

For `COc1ccccc1CNC(=O)C1c2ccccc2C(=O)N(CC(C)C)C1c1cccs1` (configuration not stated), the growth with K-562 leukemia was 16.4%; in the assay with MALME-3M melanoma it was 46.4%; in the assay on MDA-MB-231 breast it was 19.6%; with RXF 393 renal, -2.16% (active); with SF-268 CNS, 65.7%; in the assay with SF-295 CNS, -33.5% (active). Besides, the growth is 63.4% with SF-539 CNS; 96.2% with UACC-257 melanoma; 61.6% in the assay with M14 melanoma; 30.8% with HCT-15 colon; 11.9% in the assay with HT29 colon; 67.5% with SNB-75 CNS. Moreover, the growth is 90.6% with SNB-19 CNS; 49.7% with U251 CNS; 47.8% with PC-3 prostate; 52.2% in the assay with SK-MEL-5 melanoma; 46.4% with UACC-62 melanoma; 58.1% in the assay on SK-MEL-28 melanoma. The growth in the assay with SK-MEL-2 melanoma is 87.2%.
As to `O=C(Nc1ccc(Br)cc1F)c1cc(I)ccc1O`, the growth is 10.3% in the assay with K-562 leukemia; -20.4% (active) with MALME-3M melanoma; 32.3% in the assay on MDA-MB-231 breast; 1.53% (active) with RXF 393 renal; 12.7% in the assay on SF-268 CNS; 0.923% (active) with SF-295 CNS. Moreover, the growth in the assay with SF-539 CNS was 9.06% (active); in the assay on UACC-257 melanoma, -12.9% (active); in the assay on M14 melanoma it was 16.8%; with HCT-15 colon it was 11.9%; in the assay on HT29 colon, 92.4%; in the assay on SNB-75 CNS, -9.93% (active). Also, the growth was 13.3% in the assay on SNB-19 CNS; 3.12% (active) in the assay on U251 CNS; 7.07% (active) in the assay with PC-3 prostate; -68.4% (active) with SK-MEL-5 melanoma; 13.7% in the assay on LOX IMVI melanoma; 19.1% with SK-MEL-28 melanoma. Further, the growth in the assay with SK-MEL-2 melanoma is -26.7% (active).
In the case of `NC1C(N)C(N)C1N` (configuration not stated), the growth is 99.5% in the assay on K-562 leukemia; 114% in the assay on MALME-3M melanoma; 94.2% in the assay on MDA-MB-231 breast; 125% in the assay with RXF 393 renal; 109% with SF-268 CNS; 126% in the assay on SF-295 CNS. The growth in the assay on SF-539 CNS is 100%; in the assay with UACC-257 melanoma, 101%; in the assay on M14 melanoma, 101%; in the assay with HCT-15 colon, 109%; in the assay with HT29 colon, 106%; with SNB-75 CNS, 71.8%. The growth was 94.3% with SNB-19 CNS; 101% in the assay on U251 CNS; 96.1% in the assay on PC-3 prostate; 113% with SK-MEL-5 melanoma; 99.1% with UACC-62 melanoma; 95.1% in the assay on LOX IMVI melanoma. The growth in the assay on SK-MEL-2 melanoma was 92%.
For `Cc1ccc(Cn2c(N3CCC(C(=O)NCc4cccs4)CC3)nc3ccccc32)cc1`, the growth was -42.9% (active) with K-562 leukemia; 63.6% in the assay on MALME-3M melanoma; 71.3% in the assay on MDA-MB-231 breast; 80.7% in the assay on RXF 393 renal; 72.3% in the assay with SF-268 CNS; 97% in the assay on SF-295 CNS. Moreover, the growth in the assay on SF-539 CNS is 88%; in the assay with UACC-257 melanoma, 119%; in the assay with M14 melanoma it was 31.5%; in the assay on HCT-15 colon it was 87%; with HT29 colon, 48.6%; in the assay with SNB-75 CNS, 77.5%. The growth with SNB-19 CNS was 112%; in the assay on U251 CNS, 73.9%; with PC-3 prostate, 39.8%; in the assay with SK-MEL-5 melanoma it was 92%; with UACC-62 melanoma it was 101%; with SK-MEL-28 melanoma, 98.1%. The growth in the assay on SK-MEL-2 melanoma was 101%.
As to `CCN1CCN(C(=S)SCC(=O)Nc2nc3ccc(C)cc3s2)CC1`, the growth in the assay with K-562 leukemia was 104%; in the assay on MALME-3M melanoma, 105%; in the assay on MDA-MB-231 breast it was 104%; in the assay with RXF 393 renal, 108%; in the assay with SF-268 CNS it was 107%; with SF-295 CNS it was 106%. Besides, the growth in the assay with SF-539 CNS was 117%; in the assay with UACC-257 melanoma it was 116%; in the assay with M14 melanoma it was 124%; in the assay on HCT-15 colon, 103%; with HT29 colon it was 102%; in the assay on SNB-75 CNS it was 89%. For the same compound, the growth is 102% in the assay on SNB-19 CNS; 110% in the assay with U251 CNS; 88.8% in the assay on PC-3 prostate; 97.5% in the assay on SK-MEL-5 melanoma; 3.49% (active) with LOX IMVI melanoma; 108% with SK-MEL-28 melanoma. The growth with SK-MEL-2 melanoma was 105%.
`O=c1c(-c2nc3ccccc3[nH]2)cc2ccccc2n1Cc1cn(Cc2ccc(F)cc2)nn1`: the growth in the assay with K-562 leukemia was 17.7%; in the assay with MALME-3M melanoma it was 12.8%; in the assay with MDA-MB-231 breast it was 4.33% (active); in the assay on RXF 393 renal, -25.5% (active); in the assay with SF-268 CNS it was 29.4%; with SF-295 CNS it was 1.67% (active). In addition, the growth in the assay with SF-539 CNS is -55.9% (active); with UACC-257 melanoma it was 49.9%; with M14 melanoma, -20.7% (active); with HCT-15 colon it was 16.9%; with HT29 colon, 2.52% (active); in the assay on SNB-75 CNS, -19.2% (active). In addition, the growth with SNB-19 CNS was 21.8%; with U251 CNS, 14.2%; with PC-3 prostate, 22%; in the assay on SK-MEL-5 melanoma, 6.69% (active); in the assay with LOX IMVI melanoma, 12.8%; in the assay on SK-MEL-28 melanoma it was 45.1%. Also, the growth in the assay with SK-MEL-2 melanoma is 36%.
For the compound `O=C(Nc1ccc(F)c(Cl)c1)Nc1ccc(Cl)c(Cl)c1`, the growth in the assay with K-562 leukemia was 15.4%; in the assay with MALME-3M melanoma, 57.5%; with MDA-MB-231 breast, 76%; in the assay with RXF 393 renal it was 72.8%; with SF-268 CNS it was 88.1%; with SF-295 CNS it was 36.6%. Further, the growth in the assay on SF-539 CNS was 80.3%; in the assay on UACC-257 melanoma it was 84.1%; in the assay with M14 melanoma, 53.6%; in the assay on HCT-15 colon, 53.1%; with HT29 colon it was 51.8%; in the assay with SNB-75 CNS, 79.7%. The growth in the assay with SNB-19 CNS is 92.8%; with U251 CNS, 63.4%; with PC-3 prostate, 77%; in the assay with SK-MEL-5 melanoma, 59.6%; with UACC-62 melanoma it was 58.9%; with SK-MEL-28 melanoma, 70.1%. The growth in the assay with SK-MEL-2 melanoma is 79.7%.
In the case of `COc1ccc(CCN2C(=O)CCSC2=S)cc1OC`, the growth is 80.9% in the assay with K-562 leukemia; 101% in the assay on MALME-3M melanoma; 106% with MDA-MB-231 breast; 90.7% in the assay with RXF 393 renal; 97.1% in the assay on SF-268 CNS; 98.7% in the assay with SF-295 CNS. The growth is 89.7% in the assay with SF-539 CNS; 96.6% in the assay on UACC-257 melanoma; 105% with M14 melanoma; 86.2% with HCT-15 colon; 107% in the assay with HT29 colon; 84.7% in the assay with SNB-75 CNS. In addition, the growth in the assay on SNB-19 CNS is 103%; in the assay with U251 CNS it was 97.2%; with SK-MEL-5 melanoma, 94.6%; in the assay with UACC-62 melanoma, 94.6%; with LOX IMVI melanoma, 91.1%; with SK-MEL-28 melanoma it was 98.2%. The growth in the assay on SK-MEL-2 melanoma is 102%.

The values are drawn from PubChem BioAssay (NCI).
